Most compounds without a hit are left out; they make up all but 4.7% or so of the library.
tim23-1 inh = tim23-1 yeast growth inhibition; inhibition, % at 20 µM; actives 1.3% (n = 330,000); S. cerevisiae tim23-1 growth, BacTiter-Glo luminescence, 24 h; AID 463212;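 active means growth inhibition of the mutant yeast at or above 50%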;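 further: temperature-sensitive mutant grown at 25 °C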
PfHsp90 yeast 2 = growth inhibition of yeast expressing Plasmodium Hsp90; S. cerevisiae expressing PfHsp90, BacTiter-Glo ATP, 48 h; yeast lacking PDR1 and PDR3 efflux regulators; inhibition, % at 9.4 µM; actives 0.32% (n = 310,000);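 active means every replicate shows inhibition above about 80%, whatever the replicate mean, limit read from the data; inconclusive means mean inhibition reaches the set limit but some replicate falls short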
ATG4B inhibitor = inhibitors of human ATG4B cysteine protease; inhibition, % at 8.33 µM; ATG4B cleavage of LC3-PLA2, NBD-HPC fluorescence, 1 h; Q9Y4P1; actives 0.51% (n = 340,000); AID 504462; in the data active means inhibition above about 40%
Target sequence (Q9Y4P1 whole entry, looked up): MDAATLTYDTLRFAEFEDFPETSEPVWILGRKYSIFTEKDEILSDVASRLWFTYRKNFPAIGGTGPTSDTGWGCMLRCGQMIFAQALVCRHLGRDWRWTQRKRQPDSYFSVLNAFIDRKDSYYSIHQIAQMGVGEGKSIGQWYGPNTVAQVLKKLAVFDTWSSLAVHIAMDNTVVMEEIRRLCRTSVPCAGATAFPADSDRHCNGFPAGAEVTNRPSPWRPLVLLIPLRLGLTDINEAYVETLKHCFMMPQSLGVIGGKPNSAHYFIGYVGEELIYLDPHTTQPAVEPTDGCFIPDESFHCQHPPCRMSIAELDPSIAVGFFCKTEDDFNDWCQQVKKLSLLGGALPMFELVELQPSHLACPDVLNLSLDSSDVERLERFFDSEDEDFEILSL
TIM10 inh = inhibits growth of TIM10 yeast strain; S. cerevisiae TIM10 strain growth, BacTiter-Glo luminescence, 24 h; inhibition, % at 10 µM; actives 1.4% (n = 330,000);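 active means inhibition of 40% or more at the single tested concentration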;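 further: wild-type TIM10 isogenic control strain grown at permissive 25 °C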
tim10-1 inh = inhibits growth of tim10-1 mutant yeast. S. cerevisiae tim10-1 ts strain growth, BacTiter-Glo, 24 h. inhibition, % at 20 µM. actives 2.2% (n = 330,000);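 active means inhibition of at least 40%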;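 further: mutant grown at 25 °C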
SKKanGAS inh = inhibitors of SKKanGAS S. pyogenes growth in kanamycin (SK-promoter or general growth effect); AID 1662; BacTiter-Glo, 6 h; inhibition, % at 7.5 µM; actives 1.3% (n = 300,000);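 active means mean replicate score, as percent of positive control median, at least 50; inconclusive means mean below 50 but one replicate at or above 50; inactive means mean and every replicate below 50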;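 further: strain carries kanamycin resistance gene driven by streptokinase promoter and grows in 40 µg/ml kanamycin; loss of luminescence reflects streptokinase promoter inhibition or plain growth inhibition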
tim23-1 conf = confirmation of tim23-1 mutant yeast growth inhibitors | actives 83% (n = 4,400) | shares compounds with tim23-1 inh | S. cerevisiae tim23-1 growth, BacTiter-Glo luminescence, 24 h | AID 463218 | inhibition, % at 20 µM;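 active means inhibition above about 39% in either of two replicate wells at 20 µM, limit read from the data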;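 further: temperature-sensitive tim23-1 mutant grown at 25 °C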
Hits are given with their value; n = inactive; u = inconclusive; x = not tested or not shown.

SMILES | tim23-1 inh | PfHsp90 yeast 2 | ATG4B inhibitor | TIM10 inh | tim10-1 inh | SKKanGAS inh | tim23-1 conf
Cc1ccc(NC2=C(Cl)C(=O)c3ccccc3C2=O)cc1 | x | n | n | x | x | n | x
CN1CCN(c2nc(-c3cccs3)cs2)CC1 | n | n | n | n | n | n | x
CCOc1ccc(Nc2cc(C)c3ccccc3n2)cc1 | n | n | n | n | n | n | x
O=C(CSc1ccccc1)N/N=C/c1ccccc1O | 52 | n | n | n | n | n | 55
O=C(Cc1ccccc1)NCC(=O)N/N=C/c1ccc([N+](=O)[O-])s1 | n | n | n | n | n | n | x
O=C(NC(=S)NCc1ccccc1)c1ccc(Br)o1 | 61 | n | x | n | n | n | n
Cc1cc(Nc2ccccc2)nc2cc(O)ccc12 | 65 | n | n | n | n | n | n
COc1ccc(-c2c(C)nn3c(N4CCCCCC4)cc(C)nc23)cc1OC | 54 | n | n | n | n | n | 57
O=C(CS(=O)(=O)c1ccccc1)Nc1nc(-c2ccc(F)cc2)cs1 | 57 | n | n | n | n | n | 49
CC(O)CNc1nc2c(c(=O)n(Cc3ccc(Br)cc3)c(=O)n2C)n1C (stereo unspecified) | n | n | n | n | n | n | x
CN(C(=O)COC(=O)c1ccccc1C(=O)N(C)c1ccccc1)c1ccccc1 | n | n | n | n | n | n | x
CC(=O)COc1cccc2ccc(/C=C/c3ccc(Br)s3)nc12 | 55 | n | n | n | n | n | 45
CC(=O)Nc1ccc(NS(=O)(=O)c2ccc(-c3cnc(C4CC4)o3)cc2)cc1 | n | n | n | n | n | n | x
O=C(CCSCc1ccc(Cl)cc1)NCCc1ccccc1 | n | n | n | n | n | n | x
CCOC(=O)C1Nc2c(cc(C(F)(F)F)cc2[N+](=O)[O-])C2c3ccccc3CC12 (stereo unspecified) | n | n | n | n | n | n | x
O=C(C1CCN(S(=O)(=O)c2cccc3nsnc23)CC1)N1CCc2ccccc21 | n | n | n | n | n | n | x
CCOc1ccc(-n2ccnc(SCC(=O)Nc3ccc(CC)cc3)c2=O)cc1 | 56 | n | n | n | n | n | 53
CS(=O)(=O)c1cnc2c(-c3ccc(F)cc3)cnn2c1N | n | n | n | n | n | n | x
COCCNC(=S)Nc1ccc(Cl)c(Cl)c1 | n | n | n | n | n | n | x
CCOc1ccccc1NC(=O)C(OC(=O)c1ccc(CC)cc1)c1ccccc1 (stereo unspecified) | n | n | n | n | n | n | x
CCCCc1cc(O)c(CCCC)c(O)c1 | 53 | n | n | n | n | n | 42
O=C(NC(=S)NCc1ccccc1)c1ccc2c(c1)OCO2 | 50 | n | n | n | n | n | 43
Cc1nn(-c2ccc(F)cc2)c(C)c1NS(=O)(=O)c1ccc2ccccc2c1 | 66 | n | n | n | n | n | 60
Nc1nnc(-c2cc3ccccc3oc2=O)s1 | n | n | n | n | n | n | x
CCC(C)(C)c1ccc(OCCCC[n+]2cccc(C)c2C)c(C(C)(C)CC)c1 | 59 | 110 | n | n | n | n | 36
SMILES | tim23-1 inh | PfHsp90 yeast 2 | ATG4B inhibitor | TIM10 inh | tim10-1 inh | SKKanGAS inh | tim23-1 conf
O=C(NCCC1CCCCN1S(=O)(=O)c1ccccc1)C(=O)Nc1ccccc1 (stereo unspecified) | n | n | n | n | n | n | x
N/C(=N\OC(=O)c1ccccc1[N+](=O)[O-])c1cccnc1 | n | x | n | n | n | n | x
O=C(/C=C\Nc1cccc(F)c1)c1cccs1 | 53 | n | n | n | n | n | 51
Oc1ccc(Br)cc1C=Nc1cccn2cc(-c3ccccc3)nc12 | 54 | n | n | n | n | n | 54
Fc1ccc(CN2CCN(c3ncnc4scc(-c5ccccc5)c34)CC2)cc1 | n | n | n | n | n | n | x
O=S(=O)(CCSc1ccccn1)c1nc2ccccc2s1 | 55 | n | n | n | n | n | 49
Cn1c(SC/C=C/c2ccccc2)nnc1-c1cccs1 | 57 | n | n | n | n | n | 45
COc1ccc(/C=N\NC(=O)c2ccccc2OC)cc1COc1ccccc1C | n | n | n | n | n | n | x
CC(=O)Nc1ccc(C(=O)Nc2ccc(S(=O)(=O)N3CCCCC3)cc2)cc1 | n | n | n | n | n | n | x
COc1ccc(C2/C=C\CN(CC(C)C)CC(=O)N2Cc2cccc(F)c2)cc1 (stereo unspecified) | 50 | n | n | n | n | x | 39

Screening results deposited in PubChem by several laboratories.
